About 83,000 compounds went through this panel and 20% of them were active in at least one assay; those are over-represented in the sample as a whole.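 Cell lines were cultured in 96-well plates, exposed to a single compound concentration, and assessed for percent growth 48 hours later.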 Unmarked numbers belong to inactive results. The source made the active and inactive calls. The calls were made as follows: active = growth percent below 10; inactive = the rest.

The values that follow come from PubChem BioAssay (NCI).

Among the test systems are SK-MEL-2 melanoma; EKVX NSCLC; SN12C renal; UO-31 renal; TK-10 renal; ACHN renal; CAKI-1 renal; A498 renal; CCRF-CEM leukemia; MOLT-4 leukemia.
Common to all, as to assay: NCI-60 one-dose screen, 48 h (100 = growth as untreated, 0 = no growth, -100 = all killed)
Holding throughout (conditions): 10 µM unless noted

For `NS(=O)(=O)c1ccc(N=Nc2c(O)n(Cc3ccccc3)c3ccc(Cl)cc23)cc1`, the growth was 98.6% with SK-MEL-2 melanoma; 91.2% in the assay with EKVX NSCLC; 87.3% in the assay on SN12C renal; 81.2% with UO-31 renal; 95% with TK-10 renal; 64.9% in the assay with ACHN renal. Moreover, the growth was 64.4% in the assay on CAKI-1 renal, 78.3% with A498 renal, 96.2% with CCRF-CEM leukemia and 72.2% with MOLT-4 leukemia.

As to `C/C(Cc1ccc(Cl)cc1)=C(\c1ccc(O)cc1)c1ccc(Cl)cc1`, the growth in the assay on SK-MEL-2 melanoma is 90.9%; in the assay with EKVX NSCLC, 83.9%; with SN12C renal it was 95.1%; in the assay with UO-31 renal, 85.1%; with TK-10 renal it was 95.3%; in the assay on ACHN renal, 99.5%. Besides, the growth in the assay on CAKI-1 renal is 84.7%; in the assay with A498 renal, 116%; in the assay with CCRF-CEM leukemia it was 92.2%; in the assay on MOLT-4 leukemia it was 81%.

Take `COC(=O)c1nc(-c2ccccc2)oc1S(=O)(=O)Cc1ccccc1`: the growth was 80.2% in the assay with SK-MEL-2 melanoma; 119% in the assay on EKVX NSCLC; 93.5% in the assay on SN12C renal; 72.9% in the assay with UO-31 renal; 5.41% (active) with TK-10 renal; -35% (active) in the assay with ACHN renal. Moreover, the growth with CAKI-1 renal was 8.14% (active); with A498 renal, 98.1%; with CCRF-CEM leukemia it was -6.08% (active); with MOLT-4 leukemia, -9.29% (active).

As for `CCc1ncnc2c1ccn2C(C)c1ccc(OC)c(F)c1` (stereo not drawn), the growth is 34.3% with SK-MEL-2 melanoma; 51.9% in the assay with EKVX NSCLC; 67% with SN12C renal; 60.1% in the assay with UO-31 renal; 58.8% with TK-10 renal; 75.4% with ACHN renal. Also, the growth with CAKI-1 renal is 40.5%; in the assay on A498 renal it was 46.3%; with CCRF-CEM leukemia it was 42.4%; with MOLT-4 leukemia it was 32.7%.

As to `COCCOc1cc2ncnc(N3CCN(c4ncc(S(=O)(=O)N5CCCCC5)cn4)CC3)c2cc1OCCOC`, the growth in the assay with SK-MEL-2 melanoma is 105%; with EKVX NSCLC, 104%; with SN12C renal, 104%; in the assay with UO-31 renal, 78.1%; in the assay with TK-10 renal it was 106%; in the assay with ACHN renal, 115%. In addition, the growth is 101% in the assay with CAKI-1 renal, 92.1% in the assay on A498 renal, 84.5% in the assay with CCRF-CEM leukemia and 91.9% in the assay on MOLT-4 leukemia.

Consider `O=C(CN1C(=O)S/C(=C\c2ccccc2)C1=O)Nc1ncc(Cc2ccccc2Cl)s1`, for which the growth is 102% in the assay on SK-MEL-2 melanoma; 108% in the assay with EKVX NSCLC; 102% with SN12C renal; 75.1% with UO-31 renal; 103% with TK-10 renal; 92% in the assay with ACHN renal. For the same compound, the growth in the assay on CAKI-1 renal is 78.2%; with A498 renal, 112%; in the assay on CCRF-CEM leukemia, 97.7%; in the assay with MOLT-4 leukemia it was 85.9%.

For the compound `CC(=O)Oc1ccc(/C(=C(\C)c2ccc(Cl)cc2)c2ccc(OCCN3CCCCC3)cc2)cc1`, the growth is 58.4% with SK-MEL-2 melanoma; 62.7% with EKVX NSCLC; 64.6% with SN12C renal; 47.7% with UO-31 renal; 68.4% in the assay with TK-10 renal; 58.3% with ACHN renal. Besides, the growth was 74.9% with CAKI-1 renal, 57.5% in the assay on A498 renal, 17.5% in the assay on CCRF-CEM leukemia and -8.3% (active) with MOLT-4 leukemia.

For the compound `COc1ccc(/C=N/NC(=O)c2ccc(-n3cc(-c4ccccc4)nn3)cc2)cc1OC`, the growth is 108% with SK-MEL-2 melanoma; 102% in the assay on EKVX NSCLC; 103% in the assay on SN12C renal; 108% in the assay on UO-31 renal; 113% in the assay with TK-10 renal; 98% in the assay with ACHN renal. Besides, the growth in the assay on CAKI-1 renal was 81%; with A498 renal it was 100%; in the assay on CCRF-CEM leukemia it was 99.2%; with MOLT-4 leukemia, 95.6%.

In the case of `CCOC(=O)C/C(=N\Nc1cc(=O)[nH]c2ccc(Br)cc12)C(=O)OCC`, the growth was 103% in the assay on SK-MEL-2 melanoma; 109% in the assay with EKVX NSCLC; 100% with SN12C renal; 71.4% in the assay on UO-31 renal; 126% in the assay with TK-10 renal; 95.7% with ACHN renal. For the same compound, the growth with CAKI-1 renal was 83.1%; with A498 renal it was 122%; in the assay with CCRF-CEM leukemia, -36.7% (active); with MOLT-4 leukemia, -15.7% (active).

In the case of `CCCNC(=O)Nc1ccc2cc3ccc(NC(=O)NCCC)cc3nc2c1`, the growth in the assay on SK-MEL-2 melanoma was 84.7%; in the assay on EKVX NSCLC, 97.8%; with SN12C renal, 94.5%; with UO-31 renal it was 76.1%; in the assay with TK-10 renal, 115%; with ACHN renal, 78.1%. Further, the growth in the assay with CAKI-1 renal is 104%; with A498 renal, 71.4%; in the assay with CCRF-CEM leukemia, 47.4%; in the assay on MOLT-4 leukemia it was 84.8%.

Take `Cc1cn(-c2cc(NC(=O)c3cccc(C#Cc4cccc5[nH]nc(N)c45)c3)cc(C(F)(F)F)c2)cn1`: the growth in the assay on SK-MEL-2 melanoma was 22.5%; in the assay with EKVX NSCLC, 56.7%; with SN12C renal, 29.9%; with UO-31 renal it was 9.11% (active); with TK-10 renal it was 78.8%; in the assay with ACHN renal, 21.5%. Besides, the growth with CAKI-1 renal was 75.7%; in the assay with A498 renal it was 35.1%; in the assay with MOLT-4 leukemia, 20.7%.

In the case of `COc1ccc2cc1Oc1ccc(cc1)C[C@H]1c3c(cc4c(c3Oc3cc5c(cc3OC)CCN(C)[C@@H]5C2)OCO4)CCN1C`, the growth in the assay on SK-MEL-2 melanoma was 69.9%; with EKVX NSCLC, 75.1%; in the assay with SN12C renal, 60.3%; with UO-31 renal, 60.6%; in the assay on TK-10 renal, 44.8%; in the assay on ACHN renal it was 63%. In addition, the growth in the assay on CAKI-1 renal was 70.8%; in the assay on A498 renal, 32.2%; in the assay with CCRF-CEM leukemia, 21%; with MOLT-4 leukemia it was 31.5%.

Turning to `Cn1c(I)c(C#CCO[Si](C)(C)C(C)(C)C)c(=O)[nH]c1=O`, the growth in the assay with SK-MEL-2 melanoma was 69.2%; in the assay with EKVX NSCLC, 105%; with SN12C renal, 114%; in the assay on UO-31 renal, 25.3%; in the assay on TK-10 renal it was 92.7%; in the assay on ACHN renal, 99.7%. Besides, the growth in the assay with CAKI-1 renal was 103%; with A498 renal it was 94.5%; in the assay with CCRF-CEM leukemia, 5.42% (active); with MOLT-4 leukemia it was -22.9% (active).

Turning to `c1ccc2cc(C[n+]3ccn(CCCCCCCCCCn4cc[n+](Cc5ccc6ccccc6c5)c4)c3)ccc2c1`, the growth in the assay on SK-MEL-2 melanoma is -39.4% (active); with EKVX NSCLC, 13.7%; in the assay on SN12C renal it was 4.24% (active); with UO-31 renal it was 77.5%; in the assay on TK-10 renal, 15.1%; with ACHN renal, 52.2%. The results for the growth in the assay on CAKI-1 renal, in the assay with A498 renal and with MOLT-4 leukemia were 74.7%, 9.69% (active) and -43.6% (active), respectively.
